# Reference: ChEMBL document CHEMBL3433997, “St. Jude Leishmania screening dataset” (2016)
# Key:
# Assay type in all cases: functional
# [1] = target: Solute carrier family 2, facilitated glucose transporter member 1 (Homo sapiens) (UniProt P11166); test: ST_JUDE_LEISH: Cytotoxicity at 2uM final concentration against transgenic Leishmania Mexicana promastigotes LmGLUT1 that are glucose transport deficient and complemented with the human glucose transporter GLUT1. Activity is measured by DNA content using SYBR green in vitro
# Sequence of Solute carrier family 2, facilitated glucose transporter member 1 (Homo sapiens) (P11166 whole entry): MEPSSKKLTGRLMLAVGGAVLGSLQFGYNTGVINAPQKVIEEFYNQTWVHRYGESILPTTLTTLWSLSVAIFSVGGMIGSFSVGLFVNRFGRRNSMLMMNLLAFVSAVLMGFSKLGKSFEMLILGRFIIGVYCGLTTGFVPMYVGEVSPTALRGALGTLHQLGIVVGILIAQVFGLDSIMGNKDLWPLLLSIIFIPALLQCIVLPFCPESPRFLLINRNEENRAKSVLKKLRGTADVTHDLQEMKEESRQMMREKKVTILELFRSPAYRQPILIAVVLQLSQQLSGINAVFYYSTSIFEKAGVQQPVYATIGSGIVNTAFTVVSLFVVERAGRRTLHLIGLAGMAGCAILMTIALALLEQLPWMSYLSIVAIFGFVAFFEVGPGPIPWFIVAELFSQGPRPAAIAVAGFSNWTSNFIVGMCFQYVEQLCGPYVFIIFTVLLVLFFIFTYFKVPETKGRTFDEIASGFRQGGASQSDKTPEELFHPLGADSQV
# [2] = target: Hexose transporter 1 (Plasmodium falciparum) (UniProt O97467); test: ST_JUDE_LEISH: Cytotoxicity at 2uM final concentration against transgenic Leishmania Mexicana promastigotes LmPfHT that are glucose transport deficient and complemented with the Plasmodium falciparum hexose transporter. Activity is measured by DNA content using SYBR green in vitro
# [3] = target: Glucose transporter (Leishmania mexicana) (UniProt O61059); test: ST_JUDE_LEISH: Cytotoxicity at 2uM final concentration against transgenic Leishmania Mexicana promastigotes LmGT2 that are glucose transport deficient and complemented with the L. Mexicana glucose transporter 2. Activity is measured by DNA content using SYBR green in vitro
smiles,measurement,setting,value
CNC(=O)/C=C/c1cc(NC(=O)Nc2cc(C)nc3c(F)cccc23)ccc1OC,inhibition,[1],3.93%
same,inhibition,[2],2.38%
same,inhibition,[3],3.44%
COc1cc(Nc2nccc(N3CCC(NC(=O)Nc4ccc5c(c4)OCO5)C3)n2)cc(OC)c1OC (stereo not drawn),inhibition,[1],11.1%
same,inhibition,[2],6.84%
same,inhibition,[3],8.87%
CCNc1cc(C(=O)N[C@@H](Cc2ccccc2)[C@H](O)CNC(C)CCCC(C)C)cc(N2CCCS2(=O)=O)c1 (stereo partly drawn),inhibition,[1],2.83%
same,inhibition,[2],1.89%
same,inhibition,[3],2.08%
Cc1[nH]c(C)c([N+](=O)[O-])c(=O)c1-c1ccc(Oc2ccc(OC(F)(F)F)cc2)cc1,inhibition,[1],0.69%
same,inhibition,[2],1.27%
same,inhibition,[3],1.41%
Cn1cnc(CCNC(=O)c2ccc(-c3cccc(-c4nc5ccccc5[nH]4)c3)cc2)c1,inhibition,[1],0.8%
same,inhibition,[2],0.81%
same,inhibition,[3],-1.62%
COc1ccc(CN2CCC(CN3CC4(OC3=O)c3ccccc3-c3ccccc34)C2)c(O)c1 (stereo not drawn),inhibition,[1],10.8%
same,inhibition,[2],9.02%
same,inhibition,[3],11%
CC(NC(=O)c1ccc(O)c(-c2ccc(Cl)c(Cl)c2)c1)C(=O)NCCN1CCCCC1 (stereo not drawn),inhibition,[1],-0.39%
same,inhibition,[2],1.71%
same,inhibition,[3],0.47%
CNC(=O)c1nc(-c2ccccc2)[nH]c1NC(C)=O,inhibition,[1],2.72%
same,inhibition,[2],3.44%
same,inhibition,[3],2.17%
CC(Cc1ccc(OCC(=O)NCC2CCN(CCc3cccc(Cl)c3)CC2)cc1)NCCc1cccc(Cl)c1 (stereo not drawn),inhibition,[1],3.07%
same,inhibition,[2],4.09%
same,inhibition,[3],1.92%
CCN(CCCN1CCCCC1)c1cc(C)nc(Nc2cc(F)cc(F)c2)n1,inhibition,[1],5.16%
same,inhibition,[2],4.98%
same,inhibition,[3],4.62%
CN(CCCCCNC(=O)/C=C/c1ccc(Cl)c(Cl)c1)CCCCc1c[nH]c2ccccc12,inhibition,[1],0.57%
same,inhibition,[2],0.62%
same,inhibition,[3],1.11%
CCc1c(CCNCCCCCCNCCc2ccc(OC)c(OC)c2C)ccc(OC)c1OC,inhibition,[1],10.2%
same,inhibition,[2],9.23%
same,inhibition,[3],12.1%
CCCN(CC)CCOC(=O)c1ccccc1,inhibition,[1],8.35%
same,inhibition,[2],7.44%
same,inhibition,[3],9.33%
Cn1nc(C(F)(F)F)c(-c2ccc(Br)cc2)c1NC(=O)Cc1ccccc1F,inhibition,[1],-1.83%
same,inhibition,[2],3.22%
same,inhibition,[3],-2.17%
N=C1N=C(N)NCN1OCc1ccc(Cl)c(Cl)c1,inhibition,[1],3.39%
same,inhibition,[2],1.71%
same,inhibition,[3],-0.31%
CC(C)(C)c1nn(-c2ccccc2)c2[nH]c(=O)c(CNCc3ccccc3)cc12,inhibition,[1],2.76%
same,inhibition,[2],2.02%
same,inhibition,[3],3.75%
CCc1sc(N2CCN(C)CC2)nc1C(=O)NCCc1ccc(Cl)c(Cl)c1,inhibition,[1],4.62%
same,inhibition,[2],3.9%
same,inhibition,[3],3.6%
Cc1nc(O)c2c(ccc3ccc(CNc4ccc(C(=O)N[C@@H](CCC(=O)O)C(=O)O)cc4)cc32)n1,inhibition,[1],0.64%
same,inhibition,[2],2.36%
same,inhibition,[3],1.05%
CC(C)(C)c1ccc(CN2CCCCC(NC(=O)c3cc(-c4ccccc4F)cs3)C2)cc1 (stereo not drawn),inhibition,[1],-1.83%
same,inhibition,[2],-0.56%
same,inhibition,[3],0%
CCNc1cc(C(=O)N[C@@H](Cc2ccc(F)c(F)c2)[C@H](O)CNC2CCCCC2)cc(N2CCCCS2(=O)=O)c1,inhibition,[1],1.98%
same,inhibition,[2],0.24%
same,inhibition,[3],0.91%
CCOC(=O)c1ccc(NC(=O)NNC(=O)c2ccc(CCN3CCC(c4nc(COCC(F)(F)F)c(-c5ccc(F)cc5)o4)CC3)cc2)cc1,inhibition,[1],1.09%
same,inhibition,[2],1.22%
same,inhibition,[3],0.84%
Cc1ccc(O)c(Nc2c3c(c(C#N)c4nc5ccccc5n24)CCC3)c1,inhibition,[1],2.48%
same,inhibition,[2],1.2%
same,inhibition,[3],-0.54%
CC(C)CCNCc1ccc(OCc2cccc(COc3ccc(CNCCC(C)C)cc3I)c2)c(I)c1,inhibition,[1],0.58%
same,inhibition,[2],-0.4%
same,inhibition,[3],-0.23%
Oc1ccc2ccccc2c1CNCCC1CCCCC1,inhibition,[1],0.07%
same,inhibition,[2],0.52%
same,inhibition,[3],1.73%
CCN(CC)CCN1C(=O)c2oc3ccc(F)cc3c(=O)c2C1c1cccc(Cl)c1 (stereo not drawn),inhibition,[1],-2.07%
same,inhibition,[2],2.22%
same,inhibition,[3],4.25%
O=C(Oc1ccc(C2CNCCc3c2cc(OC(=O)c2ccc(O)cc2)c(OC(=O)c2ccc(O)cc2)c3Cl)cc1)c1ccc(O)cc1 (stereo not drawn),inhibition,[1],4.39%
same,inhibition,[2],5.32%
same,inhibition,[3],4.76%
COc1ccc(C(=O)Nc2ccc3nc(N4CCCCC4)cc(C)c3c2)cc1OC,inhibition,[1],1.54%
same,inhibition,[2],-0.36%
same,inhibition,[3],0.56%
c1ccc(-c2n[nH]cc2Nc2ccnc3ccccc23)nc1,inhibition,[1],5.35%
same,inhibition,[2],3.76%
same,inhibition,[3],3.97%
CC(CN1CCN(C)CC1)C(=O)Nc1ccc(-c2cccc(-c3nc4ccccc4[nH]3)c2)cc1 (stereo not drawn),inhibition,[1],2.41%
same,inhibition,[2],1.7%
same,inhibition,[3],-0.2%
COc1cc(C=CC(=O)N2CCC3(CC2)CC(=O)c2ccccc2O3)cc(OC)c1OC,inhibition,[1],1.6%
same,inhibition,[2],2.09%
same,inhibition,[3],-0.58%
COc1cc(Cc2cnc(N)nc2N)c2c(c1OC)OC(C)(C)C=C2,inhibition,[1],4.17%
same,inhibition,[2],5.13%
same,inhibition,[3],4.87%
Cc1cc(Br)cnc1CCCCNC1=NC(=O)CN1C,inhibition,[1],0.57%
same,inhibition,[2],-0.02%
same,inhibition,[3],0.12%
c1cc(-c2ccc(CNCCc3ccncc3)cc2)cc(-c2nc3ccccc3[nH]2)c1,inhibition,[1],1.85%
same,inhibition,[2],0.82%
same,inhibition,[3],3.55%
COc1c(C2CCN(CCCCNC(=O)c3ccc(-c4ccc(NC(=O)C(F)(F)F)cc4)cc3)CC2)ccc2c1CCCC2,inhibition,[1],1.22%
same,inhibition,[2],4.26%
same,inhibition,[3],0.3%
COc1cc(Cc2cnc(N)nc2N)cc(OCCCc2cc(OCc3ccccc3)no2)c1OC,inhibition,[1],10%
same,inhibition,[2],8.52%
same,inhibition,[3],8.73%
COc1ccc2c(=NN=Cc3ccncc3)cc(C)[nH]c2c1,inhibition,[1],4.05%
same,inhibition,[2],3.94%
same,inhibition,[3],3.63%
